Article PMC11062922 (Nature Chemical Biology, 2023)
Like-named read-outs stand apart in the source and are kept apart here.

Experiments:
PRKD3 = settings: read-out: apparent Kd, n = 1
Q6ZSR9 = Q6ZSR9 (human, UniProt Q6ZSR9); settings: read-out: apparent Kd, n = 1
Chain of Q6ZSR9 (Q6ZSR9 whole entry, looked up): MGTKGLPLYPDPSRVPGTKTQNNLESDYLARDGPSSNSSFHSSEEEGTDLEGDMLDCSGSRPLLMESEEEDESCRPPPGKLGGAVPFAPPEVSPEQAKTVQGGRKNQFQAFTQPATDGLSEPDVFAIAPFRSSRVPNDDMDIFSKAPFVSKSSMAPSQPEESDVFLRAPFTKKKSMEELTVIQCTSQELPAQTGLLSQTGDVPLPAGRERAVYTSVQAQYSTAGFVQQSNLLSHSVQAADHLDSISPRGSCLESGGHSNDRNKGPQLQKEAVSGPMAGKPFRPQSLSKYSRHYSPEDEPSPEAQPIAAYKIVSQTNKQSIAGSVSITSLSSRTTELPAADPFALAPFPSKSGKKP

Lestaurtinib
potency estimated from few doses (PRKD3; compound concentrations:100 nM and 1000 nM (sheet 'Lestaurtinib' of Supplementary Table 1),run:Lestaurtinib_02766_R2,Plate:MR027): 74.6 nM
potency estimated from few doses (PRKD3; compound concentrations:100 nM and 1000 nM (sheet 'Lestaurtinib' of Supplementary Table 1),run:Lestaurtinib_02768_R3,Plate:MR028): 59.1 nM
potency estimated from few doses (PRKD3; compound concentrations:100 nM and 1000 nM (sheet 'Lestaurtinib' of Supplementary Table 1),run:Lestaurtinib_02795_R2,Plate:MR022): 79.8 nM
potency estimated from few doses (PRKD3; compound concentrations:100 nM and 1000 nM (sheet 'Lestaurtinib' of Supplementary Table 1),run:Lestaurtinib_02802_R1,Plate:MR029): 83.1 nM
potency estimated from few doses (PRKD3; compound concentrations:100 nM and 1000 nM (sheet 'Lestaurtinib' of Supplementary Table 1),run:Lestaurtinib_02802_R3,Plate:MR029): 82.7 nM
potency estimated from few doses (PRKD3; compound concentrations:100 nM and 1000 nM (sheet 'Lestaurtinib' of Supplementary Table 1),run:Lestaurtinib_02896_R1,Plate:MR030): 61.8 nM
potency estimated from few doses (PRKD3; compound concentrations:100 nM and 1000 nM (sheet 'Lestaurtinib' of Supplementary Table 1),run:Lestaurtinib_02896_R2,Plate:MR030): 80.6 nM
potency estimated from few doses (PRKD3; compound concentrations:100 nM and 1000 nM (sheet 'Lestaurtinib' of Supplementary Table 1),run:Lestaurtinib_02896_R3,Plate:MR030): 92.2 nM
potency estimated from few doses (PRKD3; compound concentrations:100 nM and 1000 nM (sheet 'Lestaurtinib' of Supplementary Table 1),run:Lestaurtinib_03172_R3,Plate:MR031): 90.1 nM
potency estimated from few doses (PRKD3; compound concentrations:100 nM and 1000 nM (sheet 'Lestaurtinib' of Supplementary Table 1),run:Lestaurtinib_03252_R1,Plate:MR032): 43.4 nM
potency estimated from few doses (PRKD3; compound concentrations:100 nM and 1000 nM (sheet 'Lestaurtinib' of Supplementary Table 1),run:Lestaurtinib_03252_R2,Plate:MR032): 30.6 nM
potency estimated from few doses (PRKD3; compound concentrations:100 nM and 1000 nM (sheet 'Lestaurtinib' of Supplementary Table 1),run:Lestaurtinib_03260_R2,Plate:MR033): 96.7 nM
potency estimated from few doses (PRKD3; compound concentrations:100 nM and 1000 nM (sheet 'Lestaurtinib' of Supplementary Table 1),run:Lestaurtinib_03260_R3,Plate:MR033): 91.2 nM
potency estimated from few doses (Q6ZSR9; compound concentrations:100 nM and 1000 nM (sheet 'Lestaurtinib' of Supplementary Table 1),run:Lestaurtinib_02339_R1,Plate:MR001): 78.9 nM
potency estimated from few doses (Q6ZSR9; compound concentrations:100 nM and 1000 nM (sheet 'Lestaurtinib' of Supplementary Table 1),run:Lestaurtinib_02339_R3,Plate:MR001): 48.8 nM
potency estimated from few doses (Q6ZSR9; compound concentrations:100 nM and 1000 nM (sheet 'Lestaurtinib' of Supplementary Table 1),run:Lestaurtinib_02364_R1,Plate:MR002): 68.5 nM
potency estimated from few doses (Q6ZSR9; compound concentrations:100 nM and 1000 nM (sheet 'Lestaurtinib' of Supplementary Table 1),run:Lestaurtinib_02364_R2,Plate:MR002): 68.1 nM
potency estimated from few doses (Q6ZSR9; compound concentrations:100 nM and 1000 nM (sheet 'Lestaurtinib' of Supplementary Table 1),run:Lestaurtinib_02364_R3,Plate:MR002): 78.6 nM
potency estimated from few doses (Q6ZSR9; compound concentrations:100 nM and 1000 nM (sheet 'Lestaurtinib' of Supplementary Table 1),run:Lestaurtinib_02367_R1,Plate:MR003): 62.7 nM
potency estimated from few doses (Q6ZSR9; compound concentrations:100 nM and 1000 nM (sheet 'Lestaurtinib' of Supplementary Table 1),run:Lestaurtinib_02367_R2,Plate:MR003): 66.7 nM
potency estimated from few doses (Q6ZSR9; compound concentrations:100 nM and 1000 nM (sheet 'Lestaurtinib' of Supplementary Table 1),run:Lestaurtinib_02367_R3,Plate:MR003): 78.8 nM
potency estimated from few doses (Q6ZSR9; compound concentrations:100 nM and 1000 nM (sheet 'Lestaurtinib' of Supplementary Table 1),run:Lestaurtinib_02381_R1,Plate:MR004): 69.4 nM
potency estimated from few doses (Q6ZSR9; compound concentrations:100 nM and 1000 nM (sheet 'Lestaurtinib' of Supplementary Table 1),run:Lestaurtinib_02381_R2,Plate:MR004): 64.6 nM
potency estimated from few doses (Q6ZSR9; compound concentrations:100 nM and 1000 nM (sheet 'Lestaurtinib' of Supplementary Table 1),run:Lestaurtinib_02407_R1,Plate:MR005): 62.3 nM
potency estimated from few doses (Q6ZSR9; compound concentrations:100 nM and 1000 nM (sheet 'Lestaurtinib' of Supplementary Table 1),run:Lestaurtinib_02407_R2,Plate:MR005): 71.9 nM
potency estimated from few doses (Q6ZSR9; compound concentrations:100 nM and 1000 nM (sheet 'Lestaurtinib' of Supplementary Table 1),run:Lestaurtinib_02407_R3,Plate:MR005): 68.5 nM
potency estimated from few doses (Q6ZSR9; compound concentrations:100 nM and 1000 nM (sheet 'Lestaurtinib' of Supplementary Table 1),run:Lestaurtinib_02422_R1,Plate:MR006): 72.4 nM
potency estimated from few doses (Q6ZSR9; compound concentrations:100 nM and 1000 nM (sheet 'Lestaurtinib' of Supplementary Table 1),run:Lestaurtinib_02422_R2,Plate:MR006): 20.6 nM
potency estimated from few doses (Q6ZSR9; compound concentrations:100 nM and 1000 nM (sheet 'Lestaurtinib' of Supplementary Table 1),run:Lestaurtinib_02437_R2,Plate:MR007): 55.6 nM
potency estimated from few doses (Q6ZSR9; compound concentrations:100 nM and 1000 nM (sheet 'Lestaurtinib' of Supplementary Table 1),run:Lestaurtinib_02437_R3,Plate:MR007): 9.66 nM
potency estimated from few doses (Q6ZSR9; compound concentrations:100 nM and 1000 nM (sheet 'Lestaurtinib' of Supplementary Table 1),run:Lestaurtinib_02438_R3,Plate:MR008): 74.8 nM
potency estimated from few doses (Q6ZSR9; compound concentrations:100 nM and 1000 nM (sheet 'Lestaurtinib' of Supplementary Table 1),run:Lestaurtinib_02443_R1,Plate:MR009): 51.6 nM
potency estimated from few doses (Q6ZSR9; compound concentrations:100 nM and 1000 nM (sheet 'Lestaurtinib' of Supplementary Table 1),run:Lestaurtinib_02443_R2,Plate:MR009): 62.7 nM
potency estimated from few doses (Q6ZSR9; compound concentrations:100 nM and 1000 nM (sheet 'Lestaurtinib' of Supplementary Table 1),run:Lestaurtinib_02443_R3,Plate:MR009): 77.8 nM
potency estimated from few doses (Q6ZSR9; compound concentrations:100 nM and 1000 nM (sheet 'Lestaurtinib' of Supplementary Table 1),run:Lestaurtinib_02473_R1,Plate:MR010): 78.4 nM
potency estimated from few doses (Q6ZSR9; compound concentrations:100 nM and 1000 nM (sheet 'Lestaurtinib' of Supplementary Table 1),run:Lestaurtinib_02473_R2,Plate:MR010): 61 nM
potency estimated from few doses (Q6ZSR9; compound concentrations:100 nM and 1000 nM (sheet 'Lestaurtinib' of Supplementary Table 1),run:Lestaurtinib_02473_R3,Plate:MR010): 35.7 nM
potency estimated from few doses (Q6ZSR9; compound concentrations:100 nM and 1000 nM (sheet 'Lestaurtinib' of Supplementary Table 1),run:Lestaurtinib_02482_R2,Plate:MR011): 76.6 nM
potency estimated from few doses (Q6ZSR9; compound concentrations:100 nM and 1000 nM (sheet 'Lestaurtinib' of Supplementary Table 1),run:Lestaurtinib_02482_R3,Plate:MR011): 65.6 nM
potency estimated from few doses (Q6ZSR9; compound concentrations:100 nM and 1000 nM (sheet 'Lestaurtinib' of Supplementary Table 1),run:Lestaurtinib_02487_R1,Plate:MR012): 71.7 nM
potency estimated from few doses (Q6ZSR9; compound concentrations:100 nM and 1000 nM (sheet 'Lestaurtinib' of Supplementary Table 1),run:Lestaurtinib_02487_R2,Plate:MR012): 66.6 nM
potency estimated from few doses (Q6ZSR9; compound concentrations:100 nM and 1000 nM (sheet 'Lestaurtinib' of Supplementary Table 1),run:Lestaurtinib_02487_R3,Plate:MR012): 81.2 nM
